Cav32 inh – Cav3.2 calcium influx blockers – cell-based, Fluo-4 calcium fluorescence, FDSS, MLSMR library, primary screen | Voltage-dependent T-type calcium channel subunit alpha-1H (Homo sapiens), O95180 | Cav3.2-expressing cells; hits give low values | B-score at 10 µM | 100,000 compounds, 4% hits;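 active = single-dose well whose peak fluorescence ratio is a statistical outlier from its plate by either plate-standardised score or position-corrected B-score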
CYP2C9 act – human CYP2C9 activators, primary screen, biochemical, luminescence. Cytochrome P450 2C9 (Homo sapiens), P11712. recombinant CYP2C9, luciferin-H conversion; hits give high values; factor 1 = untreated enzyme, 0 = blocked. activation factor at 5 µM. 96,000 compounds, 1.4% hits. AID 1024, 2008;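 active = activation factor of 2 or more for CYP2C9 at a 5 µM dose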
Target sequence (P11712 whole entry, looked up): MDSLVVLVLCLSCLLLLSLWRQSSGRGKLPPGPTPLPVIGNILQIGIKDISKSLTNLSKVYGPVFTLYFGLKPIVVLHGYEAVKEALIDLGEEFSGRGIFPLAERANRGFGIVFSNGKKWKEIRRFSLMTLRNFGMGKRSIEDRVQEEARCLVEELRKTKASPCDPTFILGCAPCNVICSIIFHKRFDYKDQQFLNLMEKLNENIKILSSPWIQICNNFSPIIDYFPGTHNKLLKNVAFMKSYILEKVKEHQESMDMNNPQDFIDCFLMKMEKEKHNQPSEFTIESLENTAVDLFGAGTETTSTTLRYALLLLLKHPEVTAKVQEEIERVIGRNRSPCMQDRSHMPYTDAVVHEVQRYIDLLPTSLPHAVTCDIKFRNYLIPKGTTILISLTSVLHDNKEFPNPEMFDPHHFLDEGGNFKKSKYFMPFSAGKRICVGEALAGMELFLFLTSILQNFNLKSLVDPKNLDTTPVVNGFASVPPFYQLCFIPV
CYP2C19 inh – blockers of cytochrome P450 2C19 activity – biochemical, luminescence, ADME assay, primary screen. P33261. inhibition, % at 5 µM. CYP2C19 Supersomes, luciferin-H EGE luminescence, 30 min. 96,000 compounds, 21% hits;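 active = CYP2C19 inhibition above a set limit at 5 µM in the primary screen, cut at about 50% in these data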
CYP2C19 act – human CYP2C19 activators, primary screen, biochemical, luminescence; activation factor at 5 µM; 96,000 tested, under 10 active; Cytochrome P450 2C19 (Homo sapiens), P33261; recombinant CYP2C19, luciferin-H EGE luminescence; hits give high values; 0 = fully inhibited enzyme, 1 = untreated enzyme;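 active = activation factor of at least 2 at 5 µM in the primary screen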
CYP2C9 inh – blockers of cytochrome P450 2C9 activity – biochemical, luminescence, ADME assay, primary screen. 96,000 compounds, 20% hits. inhibition, % at 5 µM. P11712. CYP2C9 Supersomes, luciferin-H conversion. AID 777, 2007;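 active = blocking of liver enzyme CYP2C9 beyond about 50% at 5 µM, limit read from the data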
A number is an active result; – = inactive; · = not tested or not shown. Only some compounds are listed: those with a hit (about 27% of all), similar ones and a draw of the others.

SMILES | Cav32 inh | CYP2C9 act | CYP2C19 inh | CYP2C19 act | CYP2C9 inh
C=CCn1c(SCC(=O)N2CCOCC2)nc2scc(-c3ccco3)c2c1=O | 3.5 | – | – | – | –
COc1ccc(-c2noc(CN(C(=O)c3ccc(OC(C)=O)cc3)C(C)C)n2)cc1OC | · | – | – | – | –
CC1(C)Cc2c(C#N)c(NCCCO)nc(-c3ccccc3)c2CO1 | – | – | – | – | 61
Cc1cccc2cc(C#N)c(SCC(=O)N3CCC(C)CC3)nc12 | – | – | – | – | 59
CC/C(O)=C1\C(=O)CC(c2ccccc2)CC1=NCCc1c(C)[nH]c2ccc(C)cc12 (stereo not given) | -4.6 | · | · | · | ·
CCCCCCCCN1[C@@H](CC(=O)OCC)c2ccc(C(F)(F)F)cc2S1(=O)=O | – | · | · | · | ·
CCOC(=O)CC1=C(C#N)C(c2cccnc2)C(C(=O)OCC)=C(N)O1 (stereo not given) | – | – | 73.2 | – | 75.1
Cc1nn(C)c(C)c1S(=O)(=O)N1CCC(C(=O)NCC2COc3ccccc3O2)CC1 (stereo not given) | – | – | – | – | –
CN(C)c1ccc(NC(=O)c2cccc(N3C(=O)C4C5C=CC(C5)C4C3=O)c2)cc1 (stereo not given) | – | · | · | · | ·
COC(=O)c1cccc2c1-c1ccccc1/C2=N/O | · | – | 58.8 | – | 84.5
Cc1ccc(C(=O)NC(=S)Nc2ccc(S(=O)(=O)N3CCN(C)CC3)cc2)cc1 | · | – | – | – | –
COc1ccc(-c2c(C#N)c(SCc3c(C)noc3C)nc3c2C(=O)CC(C)(C)C3)cc1 | · | – | – | – | –
Cc1c(Cl)cccc1N(CC(=O)N1CCCCCC1)S(C)(=O)=O | – | – | – | – | –
O=C1OCCC1Sc1nc2ccccc2n1-c1ccccc1 (stereo not given) | – | – | 69 | – | 66
COc1ccc(/C=C/C(=O)NCc2cn(C)nc2C)cc1COc1ccc(Br)cc1 | – | – | 67 | – | 60
CCc1ccc(N2CSC3=C(C#N)C(c4cccs4)CC(=O)N3C2)cc1 (stereo not given) | – | – | – | – | –
NC(=O)CSc1nc2sc3c(c2c2ncnn12)CCCC3 | – | – | – | – | –
O=C(O)COCC(=O)Nc1ccc2c(c1)CCC2 | – | – | – | – | –
CCC(=O)N1CCn2c1nc1ccccc12 | – | – | – | – | –
COc1ccc(C(=O)NCc2ccccc2OC)c(OC)c1 | – | 2.6 | 56 | – | –
O=C(Nc1cccc(F)c1)N1CC=C(c2ccc(Cl)cc2)CC1 | -7.4 | – | 96 | – | 96
O=C(c1ccc(S(=O)(=O)N2CCCCC2)cc1)N1CCN=C1SCc1cccnc1 | – | – | – | – | –
COCCCNC(=O)c1ccccc1Oc1ccccc1 | · | – | – | – | –
O=c1c2[nH]c3ccc(Br)cc3c2ncn1CCCn1ccnc1 | – | – | 82 | – | 89
Clc1ccccc1C(c1ccccc1)(c1ccccc1)n1ccnc1 | – | · | · | · | ·
SMILES | Cav32 inh | CYP2C9 act | CYP2C19 inh | CYP2C19 act | CYP2C9 inh
C=Cc1cccc(NC(=O)COc2ccccc2)c1 | – | – | 86.8 | – | –
CS(=O)(=O)N(CC(=O)Nc1ccc2c(c1)OCO2)c1ccc2c(c1)OCO2 | – | – | – | – | –
CCC1=NN(C(=O)C(=O)Nc2ccc(OC)cc2)C(O)(C(F)(F)F)C1 (stereo not given) | – | – | – | – | –
COc1ccc(OC)c(S(=O)(=O)n2ccnc2C)c1 | – | – | 93.2 | – | –
COCCn1c(SCc2ccc(C(=O)OC)o2)nc2cc(Cl)ccc2c1=O | -3.9 | – | 94 | – | 93
O=C(NC(C(=O)c1ccccc1)N1CCOCC1)c1ccccc1 (stereo not given) | · | – | 79 | – | 91
COc1ccc(N2Nc3n[nH]c(N)c3N2)cc1 | – | · | · | · | ·
